Measurements as given in PubChem BioAssay AID1159580 (chemical genetic matrix, 2015).
Hit rate of the full screen: of about 5,500 compounds, about 2,000 (36%) were called active. Inconclusive results (about 18%) are left out. Rule as the data show it: active = normalized growth mostly below about 0.91 (no sharp cut-off); inconclusive = no clear call, values can overlap the other calls; inactive = mostly above about 0.92. The list shows a part of the results.

Experiment: chemical genetic growth profiling, strain panel (AID 1159580);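 also: tested at 20 µM; growth read once vehicle control cultures reached saturation at 30 °C; 1 = growth at the plate median or of vehicle wells; lower values mean less growth of the strain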
Details: S. cerevisiae deletion strains, growth OD

Measured: normalized growth

CC[C@]12C=CCN3CC[C@@]4(c5ccc(OC)cc5N(C)C4[C@@](O)(C(=O)OC)[C@@H]1OC(C)=O)[C@@H]32 (stereo not given in full)
inactive: locus YAL021C, strain ccr4, stronger effect = lower value 1.01 | locus YAL026C, strain drs2, stronger effect = lower value 0.993 | locus YAL030W, strain snc1, stronger effect = lower value 1.02 | locus YBL061C, strain skt5, stronger effect = lower value 1.01 | locus YBR009C, strain hhf1, stronger effect = lower value 1.01 | locus YBR023C, strain chs3, stronger effect = lower value 1.01 | locus YBR171W, strain sec66, stronger effect = lower value 0.995 | locus YBR231C, strain swc5, stronger effect = lower value 0.996 | locus YBR279W, strain paf1, stronger effect = lower value 1 | locus YCL011C, strain gbp2, stronger effect = lower value 1.02 | locus YCL016C, strain dcc1, stronger effect = lower value 0.988 | locus YCL061C, strain MRC1, stronger effect = lower value 1.01 | locus YCL069W, strain vba3, stronger effect = lower value 1 | locus YCR088W, strain abp1, stronger effect = lower value 1 | locus YDL005C, strain med2, stronger effect = lower value 0.992 | locus YDL040C, strain nat1, stronger effect = lower value 1.02 | locus YDR001C, strain nth1, stronger effect = lower value 1.02 | locus YDR069C, strain doa4, stronger effect = lower value 0.989 | locus YDR137W, strain rgp1, stronger effect = lower value 0.949 | locus YDR159W, strain sac3, stronger effect = lower value 1 | locus YDR195W, strain ref2 1.01 | locus YDR297W, strain sur2, stronger effect = lower value 0.996 | locus YDR334W, strain swr1, stronger effect = lower value 1.04 | locus YDR335W, strain msn5, stronger effect = lower value 1.01 | locus YDR392W, strain spt3, stronger effect = lower value 0.943 | locus YEL003W, strain gim4, stronger effect = lower value 1 | locus YEL037C, strain rad23, stronger effect = lower value 1 | locus YEL061C, strain CIN8 (second series), stronger effect = lower value 1.02 | locus YER015W, strain faa2, stronger effect = lower value 1.01 | locus YER016W, strain bim1, stronger effect = lower value 0.993 | locus YER111C, strain swi4, stronger effect = lower value 0.981 | locus YER155C, strain BEM2 (second series), stronger effect = lower value 0.973 | locus YFR010W, strain ubp6, stronger effect = lower value 1 | locus YGL167C, strain pmr1, stronger effect = lower value 0.992 | locus YGL173C, strain kem1, stronger effect = lower value 0.998 | locus YGL227W, strain vid30, stronger effect = lower value 0.989 | locus YGL240W, strain doc1, stronger effect = lower value 1 | locus YGL253W, strain hxk2, stronger effect = lower value 1.03 | locus YHR013C, strain ard1, stronger effect = lower value 0.966 | locus YHR027C, strain rpn1, stronger effect = lower value 1.01 | locus YHR030C, strain SLT2, stronger effect = lower value 0.912 | locus YHR079C, strain IRE1, stronger effect = lower value 0.924 | locus YHR142W, strain chs7, stronger effect = lower value 1.04 | locus YJL092W, strain hpr5, stronger effect = lower value 1.01 | locus YJL095W, strain BCK1 (second series), stronger effect = lower value 1 | locus YJL095W, strain BCK1, stronger effect = lower value 0.983 | locus YJL115W, strain asf1, stronger effect = lower value 0.999 | locus YJL129C, strain trk1, stronger effect = lower value 1.02 | locus YJL154C, strain vps35, stronger effect = lower value 0.992 | locus YJL164C, strain tpk1, stronger effect = lower value 1.01 | locus YJL166W, strain qcr8, stronger effect = lower value 1.01 | locus YJL187C, strain SWE1, stronger effect = lower value 1 | locus YJR066W, strain TOR1, stronger effect = lower value 0.909 | locus YKL160W, strain elf1, stronger effect = lower value 0.995 | locus YKR026C, strain gcn3, stronger effect = lower value 1.01 | locus YKR091W, strain srl3, stronger effect = lower value 0.992 | locus YLL001W, strain dnm1, stronger effect = lower value 0.997 | locus YLL026W, stronger effect = lower value 0.992 | locus YLL041C, strain sdh2, stronger effect = lower value 1.01 | locus YLR027C, strain aat2, stronger effect = lower value 1.01 | locus YLR113W, strain HOG1, stronger effect = lower value 0.942 | locus YLR221C, strain rsa3, stronger effect = lower value 0.999 | locus YLR258W, strain gsy2, stronger effect = lower value 1.01 | locus YLR262C, strain YPT6 (second series), stronger effect = lower value 0.927 | locus YLR320W, strain mms22, stronger effect = lower value 0.97 | locus YLR342W, strain FKS1, stronger effect = lower value 0.965 | locus YLR357W, strain rsc2, stronger effect = lower value 1.02 | locus YLR370C, strain arc18, stronger effect = lower value 1.01 | locus YLR384C, strain iki3, stronger effect = lower value 1.01 | locus YML120C, strain ndi1, stronger effect = lower value 0.994 | locus YMR058W, strain fet3, stronger effect = lower value 1.04 | locus YMR125W, strain sto1, stronger effect = lower value 1.03 | locus YMR129W, stronger effect = lower value 1 | locus YMR205C, strain PFK2, stronger effect = lower value 1.01 | locus YMR231W, strain pep5, stronger effect = lower value 0.993 | locus YNL071W, strain lat1, stronger effect = lower value 0.985 | locus YNL183C, strain NPR1, stronger effect = lower value 0.961 | locus YNL209W, strain ssb2, stronger effect = lower value 1.01 | locus YNL248C, strain rpa49, stronger effect = lower value 0.982 | locus YNL322C, strain KRE1 (second series), stronger effect = lower value 0.987 | locus YNR049C, strain mso1, stronger effect = lower value 1.01 | locus YOR001W, strain rrp6, stronger effect = lower value 1.01 | locus YOR070C, strain gyp1, stronger effect = lower value 1 | locus YOR080W, strain dia2, stronger effect = lower value 1 | locus YOR083W, strain WHI5, stronger effect = lower value 0.934 | locus YOR106W, strain vam3, stronger effect = lower value 0.994 | locus YOR231W, strain MKK1, stronger effect = lower value 0.928 | locus YOR265W, strain rbl2, stronger effect = lower value 1.01 | locus YOR270C, strain vph1, stronger effect = lower value 0.934 | locus YOR290C, strain snf2, stronger effect = lower value 0.999 | locus YPL051W, strain arl3, stronger effect = lower value 0.984 | locus YPL078C, strain atp4, stronger effect = lower value 0.989 | locus YPL106C, strain sse1, stronger effect = lower value 0.988 | locus YPL240C, strain hsp82, stronger effect = lower value 1 | locus YPL256C, strain CLN2, stronger effect = lower value 0.923
